Results: PMC7862700, “An all-to-all approach to the identification of sequence-specific readers for epigenetic DNA modifications on cytosine”

Columns and labels:
Test in all cases: DAPPL (digital affinity profiling via proximity ligation, sequencing); 10 mM Tris-HCl pH 7.5, 50 mM NaCl, 1 mM DTT, 4% glycerol, room temperature, 30 min; GST-TFs on glutathione beads, 16-mer random dsDNA library, 0.1% formaldehyde crosslink after washing; high values mean tight binding
Settings in all cases: protein: recombinant; tags: N-terminal GST; dsDNA, one strand shown
[1] = target: T1, ERF (Homo sapiens, UniProt P50548 1-548)
T1 sequence: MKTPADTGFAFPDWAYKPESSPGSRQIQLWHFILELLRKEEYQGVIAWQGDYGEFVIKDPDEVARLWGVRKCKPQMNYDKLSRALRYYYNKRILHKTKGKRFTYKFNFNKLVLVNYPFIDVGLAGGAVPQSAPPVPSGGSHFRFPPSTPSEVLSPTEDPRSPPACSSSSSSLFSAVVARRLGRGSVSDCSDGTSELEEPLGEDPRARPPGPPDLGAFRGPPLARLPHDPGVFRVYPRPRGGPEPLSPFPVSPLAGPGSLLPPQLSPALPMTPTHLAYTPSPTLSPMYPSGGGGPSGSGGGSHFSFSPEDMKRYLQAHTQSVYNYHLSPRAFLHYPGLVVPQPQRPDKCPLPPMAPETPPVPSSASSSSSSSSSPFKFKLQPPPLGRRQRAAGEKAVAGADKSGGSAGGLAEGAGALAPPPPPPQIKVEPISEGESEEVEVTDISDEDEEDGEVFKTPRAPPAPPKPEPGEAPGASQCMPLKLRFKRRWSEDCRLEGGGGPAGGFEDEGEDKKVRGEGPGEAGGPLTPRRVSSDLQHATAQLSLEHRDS
Method in brief: (§1)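 GST fusions of human transcription factors were expressed in yeast and captured with glutathione beads. Once given DNA barcodes and pooled alongside a tag-only sample, they were incubated for 30 min at room temperature with 200 nmole of a random double-stranded 16-mer DNA library in Tris/NaCl/DTT/glycerol buffer, then washed, crosslinked (0.1% formaldehyde), proximity-ligated, PCR-amplified and sequenced on an Illumina NextSeq500. The binding signal of each hexamer is its read frequency for a factor divided by its frequency for the tag-only sample.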

[2] = target: T2, ETV3L (Homo sapiens, UniProt Q6ZN32 1-361)
T2 sequence: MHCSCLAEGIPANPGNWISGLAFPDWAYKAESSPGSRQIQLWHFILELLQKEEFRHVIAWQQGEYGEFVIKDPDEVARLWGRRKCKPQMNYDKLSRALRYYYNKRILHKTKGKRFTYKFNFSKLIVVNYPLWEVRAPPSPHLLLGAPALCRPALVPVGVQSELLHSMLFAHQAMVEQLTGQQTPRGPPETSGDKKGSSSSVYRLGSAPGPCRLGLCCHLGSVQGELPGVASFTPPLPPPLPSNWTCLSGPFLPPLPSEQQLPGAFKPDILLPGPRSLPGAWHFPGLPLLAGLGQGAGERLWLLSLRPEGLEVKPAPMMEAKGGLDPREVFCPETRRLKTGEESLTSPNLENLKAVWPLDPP
Method in brief: as §1

[3] = target: T3, ETS2 (Homo sapiens, UniProt P15036 1-469)
T3 sequence: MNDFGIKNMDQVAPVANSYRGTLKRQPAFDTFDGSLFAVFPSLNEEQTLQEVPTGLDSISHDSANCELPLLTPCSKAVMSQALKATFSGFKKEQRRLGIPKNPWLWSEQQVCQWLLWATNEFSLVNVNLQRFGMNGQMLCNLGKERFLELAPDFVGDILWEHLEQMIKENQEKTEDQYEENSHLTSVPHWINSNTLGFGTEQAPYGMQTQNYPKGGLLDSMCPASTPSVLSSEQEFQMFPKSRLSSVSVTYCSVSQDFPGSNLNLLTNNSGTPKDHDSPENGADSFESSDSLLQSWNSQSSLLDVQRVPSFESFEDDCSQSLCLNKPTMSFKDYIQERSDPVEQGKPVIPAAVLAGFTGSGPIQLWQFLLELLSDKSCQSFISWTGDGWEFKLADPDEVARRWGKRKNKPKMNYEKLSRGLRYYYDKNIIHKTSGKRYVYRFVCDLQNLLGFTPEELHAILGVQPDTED
Method in brief: as §1

[4] = target: T4, SPDEF (Homo sapiens, UniProt O95238 1-335)
T4 sequence: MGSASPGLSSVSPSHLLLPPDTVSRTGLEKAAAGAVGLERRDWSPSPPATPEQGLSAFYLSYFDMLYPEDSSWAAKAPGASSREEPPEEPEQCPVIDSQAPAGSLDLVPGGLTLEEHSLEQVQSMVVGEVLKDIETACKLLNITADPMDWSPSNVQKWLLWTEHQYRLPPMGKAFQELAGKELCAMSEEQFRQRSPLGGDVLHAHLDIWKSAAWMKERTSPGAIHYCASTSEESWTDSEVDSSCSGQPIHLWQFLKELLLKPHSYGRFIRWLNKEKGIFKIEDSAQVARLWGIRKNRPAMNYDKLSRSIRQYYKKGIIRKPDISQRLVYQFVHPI
Method in brief: as §1

[5] = target: T5, ETV7 (Homo sapiens, UniProt Q9Y603 1-341)
T5 sequence: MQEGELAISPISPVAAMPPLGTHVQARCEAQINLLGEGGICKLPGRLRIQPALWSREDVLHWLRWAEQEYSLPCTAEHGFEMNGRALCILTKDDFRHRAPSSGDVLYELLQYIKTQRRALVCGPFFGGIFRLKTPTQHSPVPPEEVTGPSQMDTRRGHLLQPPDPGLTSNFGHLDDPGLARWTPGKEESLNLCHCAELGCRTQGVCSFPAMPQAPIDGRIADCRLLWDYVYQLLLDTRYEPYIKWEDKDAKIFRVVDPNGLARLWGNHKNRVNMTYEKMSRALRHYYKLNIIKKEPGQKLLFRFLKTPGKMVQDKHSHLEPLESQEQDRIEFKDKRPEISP
Method in brief: as §1

[6] = target: T6, ELF5 (Homo sapiens, UniProt Q9UKW6-2 1-255)
T6 sequence: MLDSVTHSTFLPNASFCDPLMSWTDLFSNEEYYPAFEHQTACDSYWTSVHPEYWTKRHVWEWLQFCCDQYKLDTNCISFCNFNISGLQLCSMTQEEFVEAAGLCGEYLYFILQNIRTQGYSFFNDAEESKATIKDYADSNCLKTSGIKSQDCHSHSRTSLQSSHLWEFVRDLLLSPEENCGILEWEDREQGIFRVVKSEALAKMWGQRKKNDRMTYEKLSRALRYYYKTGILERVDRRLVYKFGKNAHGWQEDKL
Method in brief: as §1

[7] = target: T7, ETV3 (Homo sapiens, UniProt P41162-2 1-143)
T7 sequence: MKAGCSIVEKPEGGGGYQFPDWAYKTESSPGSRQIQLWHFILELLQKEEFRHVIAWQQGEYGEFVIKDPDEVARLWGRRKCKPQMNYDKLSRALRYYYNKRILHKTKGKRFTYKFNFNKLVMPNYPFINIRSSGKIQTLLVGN
Method in brief: as §1

[8] = target: ETV6 (Homo sapiens, UniProt P41212 1-452)
ETV6, sequence (P41212 whole entry): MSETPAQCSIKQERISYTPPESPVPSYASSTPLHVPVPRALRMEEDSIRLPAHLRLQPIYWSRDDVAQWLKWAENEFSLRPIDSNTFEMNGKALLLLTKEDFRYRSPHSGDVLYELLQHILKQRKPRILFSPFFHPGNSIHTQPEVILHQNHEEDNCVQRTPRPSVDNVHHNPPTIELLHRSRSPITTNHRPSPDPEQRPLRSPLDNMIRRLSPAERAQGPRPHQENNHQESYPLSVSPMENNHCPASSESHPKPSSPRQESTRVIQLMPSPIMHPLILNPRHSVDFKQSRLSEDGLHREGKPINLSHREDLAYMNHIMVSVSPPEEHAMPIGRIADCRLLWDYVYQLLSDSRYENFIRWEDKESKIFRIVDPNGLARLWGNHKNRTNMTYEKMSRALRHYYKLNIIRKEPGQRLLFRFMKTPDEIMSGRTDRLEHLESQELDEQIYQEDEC
Method in brief: as §1

TCCATA was tested, and the binding signal [1] was 1.37 fold enrichment (6-mer frequency, TF over GST control), the binding signal [2] was 1.27 fold enrichment (6-mer frequency, TF over GST control) and the binding signal [3] was 1.25 fold enrichment (6-mer frequency, TF over GST control). The binding signal [4] was 1.27 fold enrichment (6-mer frequency, TF over GST control), the binding signal [5] was 1.14 fold enrichment (6-mer frequency, TF over GST control) and the binding signal [6] was 1.22 fold enrichment (6-mer frequency, TF over GST control). The binding signal [7] was 1.22 fold enrichment (6-mer frequency, TF over GST control) and the binding signal [8] was 1.27 fold enrichment (6-mer frequency, TF over GST control).

In the case of AGAATT, the binding signal [1] is reported as 1.17 fold enrichment (6-mer frequency, TF over GST control), the binding signal [2] is reported as 1.17 fold enrichment (6-mer frequency, TF over GST control) and the binding signal [3] is reported as 1.14 fold enrichment (6-mer frequency, TF over GST control). The binding signal [4] was 1.05 fold enrichment (6-mer frequency, TF over GST control), the binding signal [5] was 1.13 fold enrichment (6-mer frequency, TF over GST control) and the binding signal [6] was 1.1 fold enrichment (6-mer frequency, TF over GST control). For the same sequence, the binding signal [7] was 1.09 fold enrichment (6-mer frequency, TF over GST control) and the binding signal [8] was 1.2 fold enrichment (6-mer frequency, TF over GST control).

In the case of CAATTA, the binding signal [1] is reported as 1.13 fold enrichment (6-mer frequency, TF over GST control), the binding signal [2] is reported as 1.11 fold enrichment (6-mer frequency, TF over GST control) and the binding signal [3] is reported as 1.16 fold enrichment (6-mer frequency, TF over GST control). The binding signal [4] was 1.06 fold enrichment (6-mer frequency, TF over GST control), the binding signal [5] was 1.15 fold enrichment (6-mer frequency, TF over GST control) and the binding signal [6] was 1.13 fold enrichment (6-mer frequency, TF over GST control). The binding signal [7] was 1.18 fold enrichment (6-mer frequency, TF over GST control) and the binding signal [8] was 1.05 fold enrichment (6-mer frequency, TF over GST control).

For TATAGT, the binding signal [1] was 1.16 fold enrichment (6-mer frequency, TF over GST control), the binding signal [2] was 1.06 fold enrichment (6-mer frequency, TF over GST control) and the binding signal [3] was 1.02 fold enrichment (6-mer frequency, TF over GST control). For the same sequence, the binding signal [4] was 1.02 fold enrichment (6-mer frequency, TF over GST control), the binding signal [5] was 1.2 fold enrichment (6-mer frequency, TF over GST control) and the binding signal [6] was 1.04 fold enrichment (6-mer frequency, TF over GST control). The binding signal [7] was 1.06 fold enrichment (6-mer frequency, TF over GST control) and the binding signal [8] was 1.09 fold enrichment (6-mer frequency, TF over GST control).

In the case of CCTGAC, the binding signal [1] is reported as 1.37 fold enrichment (6-mer frequency, TF over GST control), the binding signal [2] is reported as 1.59 fold enrichment (6-mer frequency, TF over GST control) and the binding signal [3] is reported as 1.56 fold enrichment (6-mer frequency, TF over GST control). The binding signal [4] was 1.51 fold enrichment (6-mer frequency, TF over GST control), the binding signal [5] was 1.46 fold enrichment (6-mer frequency, TF over GST control) and the binding signal [6] was 1.63 fold enrichment (6-mer frequency, TF over GST control). For the same sequence, the binding signal [7] was 1.44 fold enrichment (6-mer frequency, TF over GST control) and the binding signal [8] was 1.6 fold enrichment (6-mer frequency, TF over GST control).

With AAACTA the binding signal [1] was 1.29 fold enrichment (6-mer frequency, TF over GST control), the binding signal [2] was 1.27 fold enrichment (6-mer frequency, TF over GST control) and the binding signal [3] was 1.35 fold enrichment (6-mer frequency, TF over GST control). For the same sequence, the binding signal [4] was 1.29 fold enrichment (6-mer frequency, TF over GST control), the binding signal [5] was 1.31 fold enrichment (6-mer frequency, TF over GST control) and the binding signal [6] was 1.32 fold enrichment (6-mer frequency, TF over GST control). The binding signal [7] was 1.24 fold enrichment (6-mer frequency, TF over GST control) and the binding signal [8] was 1.25 fold enrichment (6-mer frequency, TF over GST control).

CCCGCC was tested, and the binding signal [1] was 1.53 fold enrichment (6-mer frequency, TF over GST control), the binding signal [2] was 1.56 fold enrichment (6-mer frequency, TF over GST control) and the binding signal [3] was 1.38 fold enrichment (6-mer frequency, TF over GST control). The binding signal [4] was 1.39 fold enrichment (6-mer frequency, TF over GST control), the binding signal [5] was 1.48 fold enrichment (6-mer frequency, TF over GST control) and the binding signal [6] was 1.45 fold enrichment (6-mer frequency, TF over GST control). For the same sequence, the binding signal [7] was 1.47 fold enrichment (6-mer frequency, TF over GST control) and the binding signal [8] was 1.63 fold enrichment (6-mer frequency, TF over GST control).

For TTACAG, the binding signal [1] was 1.32 fold enrichment (6-mer frequency, TF over GST control), the binding signal [2] was 1.22 fold enrichment (6-mer frequency, TF over GST control) and the binding signal [3] was 1.21 fold enrichment (6-mer frequency, TF over GST control). For the same sequence, the binding signal [4] was 1.18 fold enrichment (6-mer frequency, TF over GST control), the binding signal [5] was 1.22 fold enrichment (6-mer frequency, TF over GST control) and the binding signal [6] was 1.16 fold enrichment (6-mer frequency, TF over GST control). For the same sequence, the binding signal [7] was 1.16 fold enrichment (6-mer frequency, TF over GST control) and the binding signal [8] was 1.19 fold enrichment (6-mer frequency, TF over GST control).
